The text below walks through data of PubChem BioAssay.

What is called inhibition is the change of the read-out against control, counted positive when it falls.

SMILES strings stand for the structures. Unmarked numbers belong to inactive results. For some assays here: Entries with a potency or affinity are not part of this list. The source made the active and inactive calls. Unless noted, no rule for the calls is given here.

A short description of assay [1]: antimalarial activity against Dd2 strain (AID 2302;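 active = growth inhibition above 50% at the single 2 µM test dose, taken to imply half-maximal potency below 2 µM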;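 also: 0% = DMSO untreated growth and 100% = chloroquine plus artemisinin killed control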). The conditions noted are these: P. falciparum Dd2 in RBCs, LDH growth readout, 72 h; at 2 µM; stronger effect = higher value.
Assay [2] is described as follows: human hepatoma cell viability loss – ATP luminescence, cytotoxicity control for P. falciparum antimalarial project, primary screen (AID 2303;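 active = inhibition above 50%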;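 also: 0% = DMSO wells and 100% = digitonin-killed cells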). The conditions noted are these: HepG2 viability, 24-48 h, at 10 µM, stronger effect = higher value.
The target in assay [3] is L-lactate dehydrogenase (Plasmodium falciparum (isolate CDC / Honduras)) (UniProt Q27743). In words: PfLDH activity inhibition – cell lysate, 3D7 strain, counter-screen for P. falciparum growth inhibition project (AID 2304).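 Also: 0% = vehicle and 100% = reference inhibitor.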 The conditions noted are these: P. falciparum 3D7 crude extract, LDH APAD/NBT absorbance; at 2 µM; stronger effect = higher value. On the technique in general: Counterscreens check selectivity or assay interference.

Assay [4] in a line: inhibition of 3D7 malaria parasite growth – strain 3D7 (AID 2306).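 Also: 0% = DMSO wells and 100% = chloroquine plus artemisinin control wells.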 The conditions noted are these: P. falciparum 3D7 erythrocytic growth, LDH absorbance, 72 h; at 2 µM; stronger effect = higher value.
The target in assay [5] is Calcium-dependent protein kinase 1 (Plasmodium falciparum (isolate 3D7)) (UniProt P62344). In words: PfCDPK1 kinase inhibitors, biochemical, TCAMS library (AID 1159585; cut-off not given, nearly all actives have IC50 up to about 0.98 µM;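 also: inhibitors leave more ATP so luminescence rises with inhibition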). The following applies: recombinant PfCDPK1, Kinase-Glo ATP depletion luminescence. (In Kinase-Glo more light means more ATP remaining.)
For assay [6], the target named is Plasmodium falciparum protein kinase 6 (PK6, PF3D7_1337100) (UniProt Q8IDW1). In words: PfPK6 kinase inhibitors, biochemical, TCAMS library (AID 1159586). The conditions noted are these: recombinant PfPK6, Kinase-Glo ATP depletion luminescence.
Assay [7] deals with Protein kinase 7 (PK7), Plasmodium falciparum 3D7 (PF3D7_0213400) (UniProt Q7YTF7). In words: inhibition of Plasmodium PK7 catalytic activity – biochemical, TCAMS antimalarial set, Kinase-Glo luminescence (AID 1159587). The conditions noted are these: recombinant PfPK7, Kinase-Glo ATP depletion luminescence.
Assay [8] concerns the target Calcium-dependent protein kinase 4 (Plasmodium falciparum (isolate 3D7)) (UniProt Q8IBS5). In words: PfCDPK4 kinase inhibitors, biochemical, TCAMS library (AID 1159588; cut-off not given, nearly all actives have IC50 up to about 0.91 µM). The conditions noted are these: recombinant PfCDPK4, Kinase-Glo ATP depletion luminescence.

Protein kinase 7 (PK7), Plasmodium falciparum 3D7 (PF3D7_0213400), sequence (Q7YTF7 1-343): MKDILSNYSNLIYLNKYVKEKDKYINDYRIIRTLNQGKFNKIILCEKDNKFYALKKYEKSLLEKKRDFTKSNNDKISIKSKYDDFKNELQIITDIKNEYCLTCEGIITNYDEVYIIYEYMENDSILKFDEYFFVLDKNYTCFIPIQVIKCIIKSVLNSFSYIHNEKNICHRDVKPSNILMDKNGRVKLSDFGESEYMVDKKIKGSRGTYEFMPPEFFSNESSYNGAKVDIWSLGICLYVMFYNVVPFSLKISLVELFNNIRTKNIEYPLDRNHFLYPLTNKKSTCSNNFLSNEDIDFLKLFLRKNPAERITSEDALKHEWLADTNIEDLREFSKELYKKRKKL
Plasmodium falciparum protein kinase 6 (PK6, PF3D7_1337100), sequence (Q8IDW1 1-305): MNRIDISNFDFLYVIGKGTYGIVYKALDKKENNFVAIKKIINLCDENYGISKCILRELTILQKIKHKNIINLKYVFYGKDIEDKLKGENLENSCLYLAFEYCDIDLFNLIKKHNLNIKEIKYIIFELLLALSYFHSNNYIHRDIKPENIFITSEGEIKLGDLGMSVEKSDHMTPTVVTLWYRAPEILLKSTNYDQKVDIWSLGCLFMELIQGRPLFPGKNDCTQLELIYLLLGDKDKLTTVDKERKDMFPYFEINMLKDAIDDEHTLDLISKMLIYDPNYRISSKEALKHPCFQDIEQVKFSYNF
Calcium-dependent protein kinase 4 (Plasmodium falciparum (isolate 3D7)), sequence (Q8IBS5 whole entry, looked up): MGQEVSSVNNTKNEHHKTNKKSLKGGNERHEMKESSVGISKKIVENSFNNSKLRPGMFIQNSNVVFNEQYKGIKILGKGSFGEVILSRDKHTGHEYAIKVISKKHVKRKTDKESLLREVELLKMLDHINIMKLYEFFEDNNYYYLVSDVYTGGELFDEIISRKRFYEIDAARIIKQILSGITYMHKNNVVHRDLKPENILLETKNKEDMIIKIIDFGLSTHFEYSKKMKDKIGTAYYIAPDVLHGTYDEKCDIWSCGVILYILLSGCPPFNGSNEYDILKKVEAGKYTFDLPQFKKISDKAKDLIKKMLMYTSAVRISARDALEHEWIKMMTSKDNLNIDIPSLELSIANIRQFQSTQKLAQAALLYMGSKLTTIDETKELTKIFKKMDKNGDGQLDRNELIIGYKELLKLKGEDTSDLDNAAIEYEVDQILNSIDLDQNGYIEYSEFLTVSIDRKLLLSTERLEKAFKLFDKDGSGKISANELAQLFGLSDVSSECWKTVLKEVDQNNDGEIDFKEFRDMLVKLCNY
L-lactate dehydrogenase (Plasmodium falciparum (isolate CDC / Honduras)), sequence (Q27743 whole entry, looked up): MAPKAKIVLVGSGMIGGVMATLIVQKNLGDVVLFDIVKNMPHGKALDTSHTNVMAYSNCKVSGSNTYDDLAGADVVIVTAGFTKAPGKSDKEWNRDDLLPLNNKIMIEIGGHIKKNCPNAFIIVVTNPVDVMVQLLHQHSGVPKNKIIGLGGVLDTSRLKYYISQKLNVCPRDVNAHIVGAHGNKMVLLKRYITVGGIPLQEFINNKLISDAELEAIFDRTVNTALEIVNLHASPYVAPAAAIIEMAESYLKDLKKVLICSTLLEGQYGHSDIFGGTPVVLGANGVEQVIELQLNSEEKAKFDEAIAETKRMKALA
Calcium-dependent protein kinase 1 (Plasmodium falciparum (isolate 3D7)), sequence (P62344 whole entry, looked up): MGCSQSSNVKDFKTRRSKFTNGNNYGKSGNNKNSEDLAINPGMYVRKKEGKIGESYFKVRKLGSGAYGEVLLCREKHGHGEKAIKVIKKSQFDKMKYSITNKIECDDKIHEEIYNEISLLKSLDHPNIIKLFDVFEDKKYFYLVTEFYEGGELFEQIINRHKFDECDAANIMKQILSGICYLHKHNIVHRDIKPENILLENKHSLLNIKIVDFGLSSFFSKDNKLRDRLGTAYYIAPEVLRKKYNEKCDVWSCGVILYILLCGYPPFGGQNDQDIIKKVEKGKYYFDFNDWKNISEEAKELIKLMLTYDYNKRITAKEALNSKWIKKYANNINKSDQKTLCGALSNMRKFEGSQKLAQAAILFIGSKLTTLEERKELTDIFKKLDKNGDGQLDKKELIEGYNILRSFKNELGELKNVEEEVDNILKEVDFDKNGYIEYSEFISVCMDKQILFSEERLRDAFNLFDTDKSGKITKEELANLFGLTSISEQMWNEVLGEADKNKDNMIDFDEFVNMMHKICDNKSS

Take `COC(=O)c1cccc(N2CCN(CCCNC(=O)/C(=C/C=C/c3cc4cc(Cl)c(Cl)cc4[nH]3)OC)CC2)c1`: the results for the growth inhibition in assay [1] and in assay [4] were 59% (active) and 100% (active), respectively. The inhibition in assay [2] is 38%; in assay [3] it was -1%. The result in assay [5], in assay [6], in assay [7] and in assay [8] was inactive.

For `O=C(Nc1ccc(C2=NC3CCCCC3N2)cc1)Nc1ccc(C2=NC3CCCCC3N2)cc1` (configuration not stated), the figures for the growth inhibition in assay [1] and in assay [4] were 76% (active) and 88% (active), respectively. For the same compound, the inhibition was 7% in assay [2] and 0% in assay [3]. Further, the outcome in assay [5], in assay [6], in assay [7] and in assay [8] was inactive.

On to `O=C(Nc1cccc(CN2CCCN(Cc3cccc(F)c3)CC2)c1)c1ccc(Cl)c(Cl)c1`, for which the figures for the growth inhibition in assay [1] and in assay [4] were 6% and 85% (active), respectively. The inhibition was 28% in assay [2] and -1% in assay [3]. Moreover, the result in assay [5], in assay [6], in assay [7] and in assay [8] was inactive.

Turning to `O=C(c1ccccc1N=Nc1c(-c2ccccc2)[nH]n(-c2ccccc2)c1=O)N1CCOCC1`, the growth inhibition in assay [1] is 2%; in assay [4], 97% (active). For the same compound, the inhibition was 0% in assay [2] and -1% in assay [3]. In addition, the result in assay [5], in assay [6], in assay [7] and in assay [8] was inactive.

As to `CC(=O)c1ccc(NC(=O)C2c3ccccc3C(=O)N(CC(C)C)C2c2cccs2)cc1` (configuration not stated), the results for the growth inhibition in assay [1] and in assay [4] were 51% (active) and 99% (active), respectively. The inhibition in assay [2] is 13%; in assay [3] it was -1%. The result in assay [5], in assay [6], in assay [7] and in assay [8] was inactive.

As to `CC(C)c1ccc(C=CC(=O)N2CCC(CCN3CCC(c4c[nH]c5ccccc45)CC3)CC2)cc1`, the figures for the growth inhibition in assay [1] and in assay [4] were 11% and 93% (active), respectively. Besides, the inhibition in assay [2] is 85% (active); in assay [3], 4%. Also, the result in assay [5], in assay [6], in assay [7] and in assay [8] was inactive.

For `C=CCc1cc(Cc2cnc(N)nc2N)cc(CCC)c1OC`, the growth inhibition is 1% in assay [1] and 83% (active) in assay [4]. For the same compound, the results for the inhibition in assay [2] and in assay [3] were 3% and 0%, respectively. The outcome in assay [5], in assay [6], in assay [7] and in assay [8] was inactive.

Take `Fc1ccc2nc(-c3ccc(-c4ccc(CN5CCC(CCN6CCCCC6)CC5)cc4)s3)[nH]c2c1`: the growth inhibition in assay [1] and in assay [4] was 101% (active) throughout. Further, the inhibition in assay [2] was 96% (active); in assay [3] it was 3%. The outcome in assay [5], in assay [6], in assay [7] and in assay [8] was inactive.

As to `CC1(C)N=C(NC(=O)c2ccc([N+](=O)[O-])cc2)N=C(N)N1OCc1ccc2ccccc2c1`, the growth inhibition is 78% (active) in assay [1] and 95% (active) in assay [4]. Besides, the values for the inhibition in assay [2] and in assay [3] were 64% (active) and -8%, respectively. The outcome in assay [5], in assay [6], in assay [7] and in assay [8] was inactive.

Consider `CN1CCCC(CN2CCN(Cc3cccc(-c4ccc(-c5nc6ccc(F)cc6[nH]5)cc4)c3)CC2)C1` (configuration not stated), for which the growth inhibition in assay [1] was 100% (active); in assay [4] it was 101% (active). Further, the inhibition was 78% (active) in assay [2] and -1% in assay [3]. The outcome in assay [5], in assay [6], in assay [7] and in assay [8] was inactive.

For the compound `O=C(/C=C/c1ccc(Cl)c(Cl)c1)NCCCCCN1CCN(C(=O)Nc2ccc(C(F)(F)F)cc2)CC1`, the growth inhibition in assay [1] is -1%; in assay [4], 99% (active). Also, the inhibition in assay [2] was 26%; in assay [3], -5%. The result in assay [5], in assay [6], in assay [7] and in assay [8] was inactive.

Turning to `O=C(CCNc1ccnc(NCCc2ccccc2)n1)Nc1ccccc1`, the values for the growth inhibition in assay [1] and in assay [4] were 19% and 89% (active), respectively. Besides, the inhibition was 7% in assay [2] and 2% in assay [3]. Further, the outcome in assay [5], in assay [6], in assay [7] and in assay [8] was inactive.

Take `Fc1ccc2nc(-c3ccc(-c4ccc(CN5CCN(c6cnccn6)CC5)cc4)s3)[nH]c2c1`: the growth inhibition was 98% (active) in assay [1] and 99% (active) in assay [4]. The results for the inhibition in assay [2] and in assay [3] were 45% and 5%, respectively. Also, the result in assay [5], in assay [6], in assay [7] and in assay [8] was inactive.

As for `c1cc(CN2CCN(CCN3CCOCC3)CC2)cc(-c2csc(-c3nc4ccccc4[nH]3)c2)c1`, the growth inhibition is 99% (active) in assay [1] and 100% (active) in assay [4]. In addition, the results for the inhibition in assay [2] and in assay [3] were 27% and -8%, respectively. Moreover, the outcome in assay [5], in assay [6], in assay [7] and in assay [8] was inactive.

Take `Clc1ccc(-c2ncc(-c3ccncc3)[nH]2)cc1Cl`: the growth inhibition was 63% (active) in assay [1] and 96% (active) in assay [4]. Also, the inhibition in assay [2] is 1%; in assay [3], -5%. Moreover, the result in assay [5], in assay [6], in assay [7] and in assay [8] was inactive.

For `COc1cc(N(Cc2ccc(F)cc2)C(=O)c2ccc(-c3ccccc3)cc2)ccc1OCCN1CCCC1`, the growth inhibition in assay [1] is 4%; in assay [4], 93% (active). The inhibition in assay [2] was 11%; in assay [3] it was -4%. Moreover, the result in assay [5], in assay [6], in assay [7] and in assay [8] was inactive.

For `c1ccc(-c2[nH]ncc2Nc2ccnc3ccccc23)nc1`, the growth inhibition was 98% (active) in assay [1] and 100% (active) in assay [4]. In addition, the results for the inhibition in assay [2] and in assay [3] were 36% and 1%, respectively. Also, the result in assay [5], in assay [6], in assay [7] and in assay [8] was inactive.

`Cc1cc(Br)cnc1CCCCNc1cc(=O)c2ccccc2[nH]1`: the growth inhibition was 64% (active) in assay [1] and 91% (active) in assay [4]. The inhibition in assay [2] and in assay [3] was -1% in each case. Besides, the result in assay [5], in assay [6], in assay [7] and in assay [8] was inactive.

Consider `O=C(NCCN1CCCC1)c1cccc(-c2ccc(-c3nc4ccc(F)cc4[nH]3)cc2)c1`, for which the growth inhibition is 85% (active) in assay [1] and 99% (active) in assay [4]. The inhibition in assay [2] is 33%; in assay [3], -3%. In addition, the result in assay [5], in assay [6], in assay [7] and in assay [8] was inactive.
